Experimental data taken from PubChem BioAssay (NCATS).
Values joined by “and” are separate entries in the source; they are usually repeats but may differ in a detail not shown here. Equal entries are not always repeated. Records with an inconclusive call do not appear. A call without a number means that no potency is given here. Active and inactive are the calls of the source. Unless noted, the call rests on the fitted dose curve; in most records, active means well fitted curve in the direction sought with a large enough effect in the repeat runs; inconclusive means weak or mixed curves; inactive means no such curve, though single readings can be large; an effect the other way counts as inactive or inconclusive.

Test system: not listed separately
Assay: A High-Content qHTS Against Drug Library for the Identification of Small Molecules that Inhibit DYT1 Early Onset Primary Dystonia-Associated Cell Pathology (AID 1645839; calls by dose curve)
Settings: HEK293 Flp-In EGFP-delE TorsinA, punctate imaging, 48 h; series mostly up to 46.1 µM
How it was run: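 Readout: %pathology, the punctate EGFP-TorsinA distribution from imaging, as the primary channel and cell count as the toxicity counterscreen. HEK293 Flp-In cells expressing delE TorsinA were induced with tetracycline and treated with compound for 48 h.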
Potency means the concentration at half of the fitted maximal effect.

Compound	Potency
O=C(O)c1cc(=O)[nH]c(=O)[nH]1	inactive
CC(C)C[C@H](NC(=O)[C@H](CCc1ccccc1)NC(=O)CN1CCOCC1)C(=O)N[C@@H](Cc1ccccc1)C(=O)N[C@@H](CC(C)C)C(=O)[C@@]1(C)CO1	inactive
O=S(=O)(c1cccc2cnccc12)N1CCCNCC1	inactive
CC[C@H](NC(C)C)[C@H](O)c1ccc(O)c2[nH]c(=O)ccc12	inactive
CC1(C)[C@H](C(=O)O)N2C(=O)C[C@H]2S1(=O)=O	inactive
CN(C)CCc1c[nH]c2ccc(CS(=O)(=O)N3CCCC3)cc12	inactive
COC(=O)Nc1nc2ccc(Sc3ccccc3)cc2[nH]1	inactive
CCCOc1ccc(C(=O)OCCN(CC)CC)cc1N	inactive
COc1cccc(N(C)C(=S)Oc2ccc3c(c2)CCCC3)n1	inactive
Cc1cccc(N(C)C(=S)Oc2ccc3ccccc3c2)c1	inactive
CCOCC(O)COc1ccc(NC(=O)CC[S+](C)C)cc1 (configuration not stated)	inactive
C[C@@H]1CN(c2c(F)c(N)c3c(=O)c(C(=O)O)cn(C4CC4)c3c2F)C[C@H](C)N1	inactive
CN(Cc1cc(Br)cc(Br)c1N)C1CCCCC1	inactive
CC(C)(C#N)c1cc(Cn2cncn2)cc(C(C)(C)C#N)c1	inactive
CC(=O)CC(c1ccccc1)c1c(O)c2ccccc2oc1=O (configuration not stated)	inactive
C[C@]12C=CC(=O)C=C1CC[C@@H]1[C@@H]2C(=O)C[C@@]2(C)[C@H]1CC[C@]2(O)C(=O)CO	inactive
Cn1nnc2c(C(N)=O)ncn2c1=O	inactive
OC(Cn1cncn1)(Cn1cncn1)c1ccc(F)cc1F	inactive
CCOC(=O)[C@H](CCc1ccccc1)N[C@H]1CS[C@H](c2cccs2)CN(CC(=O)O)C1=O	inactive
CN(CCOc1ccc(CC2SC(=O)NC2=O)cc1)c1ccccn1 (configuration not stated)	inactive
CN(C)CCc1c[nH]c2ccc(C[C@H]3COC(=O)N3)cc12	inactive
Cc1nnc(C(=O)NC(C)(C)c2nc(C(=O)NCc3ccc(F)cc3)c(O)c(=O)n2C)o1	inactive
O=C(O)c1cccnc1	inactive
CCCCc1oc2ccc(NS(C)(=O)=O)cc2c1C(=O)c1ccc(OCCCN(CCCC)CCCC)cc1	5.01 µM (active)

Target: Cytochrome P450 2D6 (Homo sapiens) (UniProt P10635)
Sequence (P10635 whole entry, looked up): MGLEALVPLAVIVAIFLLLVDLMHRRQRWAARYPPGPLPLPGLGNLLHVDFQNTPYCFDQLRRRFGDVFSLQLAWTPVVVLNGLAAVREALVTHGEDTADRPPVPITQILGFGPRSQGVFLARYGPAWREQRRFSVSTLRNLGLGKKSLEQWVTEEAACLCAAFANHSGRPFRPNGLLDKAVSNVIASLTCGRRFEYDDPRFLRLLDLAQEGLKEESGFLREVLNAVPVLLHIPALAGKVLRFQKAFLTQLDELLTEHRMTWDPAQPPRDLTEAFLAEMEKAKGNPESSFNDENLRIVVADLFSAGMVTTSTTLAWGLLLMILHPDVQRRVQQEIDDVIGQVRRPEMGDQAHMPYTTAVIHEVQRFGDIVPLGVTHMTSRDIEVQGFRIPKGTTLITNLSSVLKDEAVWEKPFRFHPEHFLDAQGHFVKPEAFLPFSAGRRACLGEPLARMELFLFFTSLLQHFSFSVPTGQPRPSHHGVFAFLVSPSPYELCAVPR
Assay: Cytochrome P450 family 2 subfamily D member 6 (CYP2D6) small molecule antagonists: luciferase biochemical (cell-free) qHTS assay (AID 1645840); further: nearly all actives have a fitted effect of over 55% in size
Settings: P450-Glo CYP2D6 enzyme, luciferin luminescence, 1 h; series mostly up to 57.4 µM
How it was run: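 P450-Glo luminescent screen: recombinant CYP2D6 enzyme–proluciferin substrate mix preincubated with compound 10 min at room temperature, then NADPH regeneration added for 1 h at room temperature. Detection reagent added for 20 min; luciferin light read as relative luminescence units.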

Compound	Potency
CC1(C)[C@H](C(=O)O)N2C(=O)C[C@H]2S1(=O)=O	inactive
COC(=O)Nc1nc2ccc(Sc3ccccc3)cc2[nH]1	inactive
NC(=O)N1c2ccccc2CC(=O)c2ccccc21	inactive
C[C@@H](NCCCc1cccc(C(F)(F)F)c1)c1cccc2ccccc12	30.9 nM (active) and 19 nM (active)
COc1ccc(-c2ccc3cc(C(=O)O)ccc3c2)cc1C12CC3CC(CC(C3)C1)C2	inactive
CC1=CC(=O)c2ccccc2C1=O	15.5 µM (active)
CCN(CC)CCn1c(=O)c(Cc2ccc(OC)cc2)nc2ccccc21	7.56 µM (active)
CC(=O)CC(c1ccccc1)c1c(O)c2ccccc2oc1=O (configuration not stated)	inactive
CCOC(=O)[C@H](CCc1ccccc1)N[C@H]1CS[C@H](c2cccs2)CN(CC(=O)O)C1=O	inactive
CN(C)CCc1c[nH]c2ccc(C[C@H]3COC(=O)N3)cc12	inactive
O=C(O)c1cccnc1	inactive
CCCCc1oc2ccc(NS(C)(=O)=O)cc2c1C(=O)c1ccc(OCCCN(CCCC)CCCC)cc1	2.75 µM (active) and 3.38 µM (active)

Target: Cytochrome P450 2C9 (Homo sapiens) (UniProt P11712)
Sequence (P11712 whole entry, looked up): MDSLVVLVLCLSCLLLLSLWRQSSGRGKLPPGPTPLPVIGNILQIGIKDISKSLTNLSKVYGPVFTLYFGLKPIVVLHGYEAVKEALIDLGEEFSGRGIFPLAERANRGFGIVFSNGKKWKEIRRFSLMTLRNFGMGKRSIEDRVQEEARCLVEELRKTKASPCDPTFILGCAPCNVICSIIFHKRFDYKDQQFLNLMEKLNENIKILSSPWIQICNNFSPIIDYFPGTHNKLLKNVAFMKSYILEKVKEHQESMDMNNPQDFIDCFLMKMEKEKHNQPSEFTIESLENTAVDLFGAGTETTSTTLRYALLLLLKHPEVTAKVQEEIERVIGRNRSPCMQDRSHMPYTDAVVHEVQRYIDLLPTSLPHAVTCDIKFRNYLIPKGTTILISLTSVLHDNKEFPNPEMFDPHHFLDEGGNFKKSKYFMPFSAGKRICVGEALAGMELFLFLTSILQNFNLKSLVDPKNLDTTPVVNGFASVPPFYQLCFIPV
Assay: Cytochrome P450 family 2 subfamily C member 9 (CYP2C9) small molecule antagonists: luciferase biochemical (cell-free) qHTS assay (AID 1645842); further: nearly all actives have a fitted effect of over 55% in size
Settings: P450-Glo CYP2C9 enzyme assay, luciferin luminescence; series mostly up to 57.4 µM
How it was run: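 Luminescence, after 20 min with luciferin detection reagent, reflected CYP2C9 turnover during a 1 h NADPH-driven reaction at 37C. Enzyme-substrate mix contained 0.4% bovine serum albumin and was preincubated with compound 10 min at room temperature.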

Compound	Potency
CCOC(=O)[C@H](CCc1ccccc1)N[C@H]1CCc2ccccc2N(CC(=O)O)C1=O	4.9 µM (active)
CC[C@H](NC(C)C)[C@H](O)c1ccc(O)c2[nH]c(=O)ccc12	inactive
COc1cc2ncnc(Nc3cccc(Cl)c3)c2cc1OC	8.49 µM (active)
CN(C)CCc1c[nH]c2ccc(CS(=O)(=O)N3CCCC3)cc12	inactive
NC(=O)N1c2ccccc2CC(=O)c2ccccc21	inactive
C[C@@H](NCCCc1cccc(C(F)(F)F)c1)c1cccc2ccccc12	26.8 µM (active)
COc1cccc(N(C)C(=S)Oc2ccc3c(c2)CCCC3)n1	inactive
CCOCC(O)COc1ccc(NC(=O)CC[S+](C)C)cc1 (configuration not stated)	inactive
COc1ccc(-c2ccc3cc(C(=O)O)ccc3c2)cc1C12CC3CC(CC(C3)C1)C2	inactive
C[C@@H]1CN(c2c(F)c(N)c3c(=O)c(C(=O)O)cn(C4CC4)c3c2F)C[C@H](C)N1	inactive
CCN(CC)CCn1c(=O)c(Cc2ccc(OC)cc2)nc2ccccc21	inactive
CC(C)(C#N)c1cc(Cn2cncn2)cc(C(C)(C)C#N)c1	6.17 µM (active)
CN(CCOc1ccc(CC2SC(=O)NC2=O)cc1)c1ccccn1 (configuration not stated)	inactive
Cc1nnc(C(=O)NC(C)(C)c2nc(C(=O)NCc3ccc(F)cc3)c(O)c(=O)n2C)o1	inactive
COC(=O)Nc1nc2ccc(S(=O)c3ccccc3)cc2[nH]1 (configuration not stated)	inactive

Target: Papain (Carica papaya) (UniProt P00784)
Sequence (P00784 whole entry, looked up): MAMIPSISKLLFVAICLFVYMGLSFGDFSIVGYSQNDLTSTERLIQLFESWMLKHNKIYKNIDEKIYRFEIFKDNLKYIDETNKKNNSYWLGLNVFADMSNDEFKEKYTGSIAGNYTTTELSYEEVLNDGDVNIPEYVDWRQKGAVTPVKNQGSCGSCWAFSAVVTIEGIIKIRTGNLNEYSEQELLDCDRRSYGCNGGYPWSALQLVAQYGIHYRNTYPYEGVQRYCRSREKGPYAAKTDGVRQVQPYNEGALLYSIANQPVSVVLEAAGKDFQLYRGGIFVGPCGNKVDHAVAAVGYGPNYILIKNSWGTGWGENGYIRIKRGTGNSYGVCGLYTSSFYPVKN
Assay: Primary qHTS assay for inhibitors of the protease papain (AID 1645873; active means well fitted curve in the direction sought with a large enough effect; an effect the other way counts as inactive or inconclusive;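 further: papain turnover of Z-FR-AMC read as the AMC fluorescence gain over 10 min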)
Settings: papain Z-FR-AMC cleavage, AMC fluorescence; series mostly up to 49.8 µM

Compound	Potency
COc1cc2ncnc(Nc3cccc(Cl)c3)c2cc1OC	inactive
Cc1ccc(S(=O)(=O)N[C@@H](Cc2ccccc2)C(=O)CCl)cc1	inactive
OCc1ccc(-c2nn(Cc3ccccc3)c3ccccc23)o1	25.1 µM (active)
O=C(O)C1CCCN(CCC=C(c2ccccc2)c2ccccc2)C1 (configuration not stated)	inactive
CCN(CC)CCn1c(=O)c(Cc2ccc(OC)cc2)nc2ccccc21	inactive
N[C@@H](Cc1ccc(O)c(O)c1)C(=O)O	inactive
